# Test results as given in PubChem BioAssay (EPA / NIEHS).
# Results filed as inconclusive are left out. Activity calls are given as the source filed them. The calls were made as follows: active = hit-call score of the fitted dose curve at least 0.9, where 1 is the maximum; inconclusive = response in the unintended direction; inactive = score below 0.9.
# Experiment: ATG_XTT_Cytotoxicity: Cytotoxicity Assessment in the Attagene TRANS-FACTORIAL HepG2 Assay (AID 2283584)
# Experimental: ATG_XTT_Cytotoxicity is a cell-based, single-readout assay that uses HepG2, a human liver cell line, with measurements taken at 24 hours after chemical dosing in a 24-well plate.ATG_XTT_Cytotoxicity is one of one assay component(s) measured or calculated from the ATG_XTT_Cytotoxicity assay. It is designed to make measurements of cell number, a form of viability reporter, as detected with […] signals by XTT cytotoxicity assay technology.Data from the assay component ATG_XTT_Cytotoxicity was analyzed into 1 assay endpoint. This assay endpoint, ATG_XTT_Cytotoxicity, was analyzed in the positive analysis fitting direction relative to DMSO as the negative control and baseline of activity. Using a type of viability reporter, loss-of-signal activity can be used to understand changes in the viability. Furthermore, this assay endpoint can be referred to as a primary readout, because the performed assay has only produced 1 assay endpoint. To generalize the intended target to other relatable targets, this assay endpoint is annotated to the cell cycle intended target family, where the subfamily is cytotoxicity.
# Human liver HepG2 cells are transiently transfected with multiple reporter transcription units (MRTUs) in 6-well plates using FuGene 6 reagent (Roche; 3 ml FuGene/1 mg DNA). The MRTU constructs are regulated by a cis-regulating element (promoter). […] A major difference between the CIS and TRANS system is that in CIS activities of endogenous TFs are measured, whereas the TRANS assay evaluates changes in activities of exogenous, chimeric NR-Gal4 proteins. […] At the end of 24 hour incubation, total RNA was isolated using TriZol reagent (Invitrogen). The isolated RNA is then reverse-transcribed using oligo(dT) primer and Mo-MLV reverse transcriptase (Invitrogen) with DNAse I (Ambion) treatment for 30 min. The one-tenth of the produced cDNA was amplified by PCR using Taq DNA polymerase (Invitrogen) and two reporter sequence-specific primers. The PCR products were fluorescently labeled by primer extension with 6-arboxyfluorescein (6-FAM) 5'-labeled reporter sequence-specific primer (2 min at 95 C, 20 s at 68 C and 10 min at 72 C) and these products were digested with 5U of HpaI (New England Biolabs) for 2h at 37 C. The fragments were purified using Qiaquick PCR columns (Qiagen), analyzed on an ABI 3130xL genetic analyzer (Applied Biosystems) with peak positions identified by using a set of X-rhodamine (ROX)-labeled MapMarker1000 molecular weight standards (BioVentures). The raw capillary electrophoresis data was processed using Attagraph software (Attagene).
row,Structure (SMILES),outcome
1,c1cc(C(c2ccc(OCC3CO3)cc2)C(c2ccc(OCC3CO3)cc2)c2ccc(OCC3CO3)cc2)ccc1OCC1CO1 (stereo not given),inactive
2,S=C(NC1CCCCC1)NC1CCCCC1,inactive
3,COC=O,inactive
4,CN(C)c1ccc(C(=N)c2ccc(N(C)C)cc2)cc1,inactive
5,CCN(CC#N)c1cccc(C)c1,inactive
6,N=c1ccn2c(n1)O[C@H]1[C@H](O)[C@@H](CO)O[C@H]12,inactive
7,C=C(C)C(=O)OCC(C)C,inactive
8,Cc1cc(C)c(C(=O)O)c(C)c1,inactive
9,CC(=O)Oc1ccc(C(C)=O)cc1,inactive
10,O=C(C=Cc1ccccc1)OCc1ccccc1,inactive
11,Nc1ccc(N=Nc2ccccc2)c(N)n1,inactive
12,CC(=O)OCC(=O)[C@@]12N=C(C)O[C@@H]1C[C@H]1[C@@H]3CCC4=CC(=O)C=C[C@]4(C)[C@H]3[C@@H](O)C[C@@]12C,inactive
13,c1ccc(CCCc2ccncc2)cc1,inactive
14,O=C(c1ccccc1)C1CCC1,inactive
15,CCCCCC(C)O (stereo not given),inactive
16,OCCNCc1ccccc1,inactive
17,Cc1ccc(C(C)c2ccc(C)c(C)c2)cc1C,inactive
18,CCCCCCOc1cc(C)c(O)c(C)c1C,inactive
19,CNC(=S)NN,inactive
20,C=C[Si](C)(C)O[Si](C)(C)C=C,inactive

row,Structure (SMILES),outcome
1,CC(C)(C)C1CCCCC1=O (stereo not given),inactive
2,[Cl][Nd]([Cl])[Cl],inactive
3,COC(=O)c1cc(Cl)ccc1[N+](=O)[O-],inactive
4,O=C1Nc2ccccc2C1(c1ccc(O)cc1)c1ccc(O)cc1,inactive
5,O=C1CCC(=O)N1Cl,inactive
6,CCCCCCC1(C)CCC(=O)O1 (stereo not given),inactive
7,CCCCCCCCCCC=CC#N,inactive
8,C/C=C\C/C=C/CCCCCCCCOC(C)=O,inactive
9,CCCc1ccc(OC)cc1,inactive
10,O=c1n(CCO)c(=O)n(CCO)c(=O)n1CCO,inactive
11,N#[N+]c1ccc2c(S(=O)(=O)[O-])cccc2c1O,inactive
12,O=C(O)c1ccccc1Nc1cccc(C(F)(F)F)c1,inactive
13,OCCCS,inactive
14,O=c1[nH]c(=O)c2[nH]c(=O)[nH]c2[nH]1,inactive
15,Nc1nc2ccccc2[nH]1,inactive
16,CC(C)=CCC/C(C)=C\C#N,inactive
17,CNC(=S)N(C)C,inactive
18,Nc1ccc2cc3ccccc3cc2c1,inactive
19,CCN(CCC#N)c1ccc(N=Nc2c(Cl)cc([N+](=O)[O-])cc2Cl)cc1,inactive
20,CC(=O)OC(C)C,inactive
